Rab9 promoter act – activates the Rab9 promoter | Potency, µM (series often up to 9.22 µM), for inactives: top-dose activation, negative = inhibition, hits mostly activators | AID 485297 | Huh7 Rab9 promoter-luciferase reporter, luminescence, 24 h | 2.8% of 320,000 active; also: % of control where 0% means no effect; nearly all actives have a fitted effect of over 60% in size
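Luciferase signal after 10 min detection reagent at ambient indicates Rab9 promoter upregulation; stably transfected Huh7 cells were treated 24 h with compound in DMSO at 37 °C, 5% CO2.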
FLuc modulator – firefly luciferase modulation, counter-screen for miR-21 project; P08659; purified FLuc, Km substrates, luminescence inhibition; Potency, µM (titrated, usually from 57.5 µM), for inactives: at the top dose activity change, negative = inhibition, most hits filed as inhibitors; 6.9% of 360,000 active;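 also: plate controls were vehicle for no effect and reference inhibitor for full effect; nearly all actives have a fitted effect of over 55% in size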
Target sequence (P08659 whole entry, looked up): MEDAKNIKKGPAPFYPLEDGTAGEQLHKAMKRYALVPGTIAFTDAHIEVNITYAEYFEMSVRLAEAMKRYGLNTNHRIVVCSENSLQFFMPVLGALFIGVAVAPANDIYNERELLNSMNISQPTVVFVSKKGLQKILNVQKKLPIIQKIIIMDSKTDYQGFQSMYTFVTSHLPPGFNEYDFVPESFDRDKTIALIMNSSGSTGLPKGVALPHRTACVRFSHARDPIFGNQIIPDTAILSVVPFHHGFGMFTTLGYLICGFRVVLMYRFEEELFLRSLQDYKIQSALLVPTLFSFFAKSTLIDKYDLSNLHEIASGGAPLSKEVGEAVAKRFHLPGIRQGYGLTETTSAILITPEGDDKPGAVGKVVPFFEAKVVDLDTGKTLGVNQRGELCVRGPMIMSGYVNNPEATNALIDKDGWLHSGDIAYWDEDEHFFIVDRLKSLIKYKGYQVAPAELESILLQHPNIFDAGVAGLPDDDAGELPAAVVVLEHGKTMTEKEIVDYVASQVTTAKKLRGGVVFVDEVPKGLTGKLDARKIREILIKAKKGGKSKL
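Biochemical qHTS of compounds, final roughly 60 µM downward over six points, against 10 nM purified firefly luciferase using Km concentrations of substrates (10 uM D-luciferin, 10 uM ATP) in Tris acetate pH 7.5 buffer; luminescence output.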
ELG1 repair inh – inhibitors of ELG1-dependent DNA repair in HEK293T cells; HEK293T ELG1-luciferase reporter, luminescence, 16 h; DNA damage induced by 5-fluorouridine; Potency, µM (top dose mostly 46.1 µM), for inactives: at the highest dose activity change, negative = inhibition, usual class: inhibitors; 2.3% of 330,000 active; AID 504467; also: % is scaled to controls: 0 for no effect and ±100 for the full control effect; nearly all actives have a fitted effect of over 55% in size
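In this reporter screen, reduction of luminescence relative to DMSO vehicle indicated activity. Compounds and 5-fluorouridine were added together to 2,000 cells per well, incubated for 16 hr at 37 °C, then developed with ONE-Glo.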
SMN2 splice up – SMN2 splice variant enhancement. Potency, µM (series often up to 46.1 µM), without a hit: at the top dose activity change, positive = activation, most hits filed as activators. HEK293 SMN2-luciferase splicing reporter, luminescence, 30-36 h. AID 1458. 2.8% of 210,000 active; also: % of control where 0% means no effect; nearly all actives have a fitted effect of over 55% in size
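HEK293 cells carry an SMN2 […]–luciferase reporter in which exon 7 inclusion puts luciferase in frame. Cells were plated 10-12 h before compound addition, then incubated 30-36 h at 37C. ONE-Glo luminescence was read; sodium butyrate at 4.5 mM final served as control.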
NPC1 promoter act – activates the NPC1 promoter; Potency, µM (doses to about 9.22 µM), for the others: at the highest dose activation, hits mostly activators; Huh7 NPC1 promoter luciferase reporter, 24 h; 2.4% of 320,000 active; AID 485313; also: % of control where 0% means no effect; nearly all actives have a fitted effect of over 60% in size
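Stable NPC1-promoter luciferase Huh7 line; cpd (DMSO) 24 h, 37 °C, 5% CO2; Amplite luciferase reagent 10 min RT; luminescence readout. qHTS format.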
ELG1 genotoxic – induces genotoxicity in HEK293T cells with luciferase-tagged ELG1. HEK293T ELG1-luciferase reporter, luminescence, 16 h. 1.3% of 330,000 active. Potency, µM (titrated, usually from 46 µM), inactives show at the top dose activity change, positive = activation, actives largely listed as activators. AID 504466; also: % of control where 0% means no effect; nearly all actives have a fitted effect of over 60% in size
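Reporter readout depends on ELG1 protein level, which increases with genetic stress. After 16 hr compound exposure at 37 °C, luciferase activity was quantified using ONE-Glo.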
Active calls of the source: *; [ ] = dose if it differs, or a comment. Most compounds without a hit are left out; they make up all but 9.4% or so of the library. Calls follow the shape of the dose curve; as a rule, active = well fitted curve in the direction sought with a large enough effect; inconclusive = small, poorly fitted or top-dose-only effect, or another doubt; inactive = no such curve, though single readings can be large; an effect the other way counts as inactive or inconclusive. Potency is read from the fitted curve at half-maximal effect.

What do the screens show for `CCc1c(C)sc2c1CCN(Cc1ccccc1F)C2c1ccccc1` (configuration not stated)?
FLuc modulator: -1%

Results for Cc1cc2nc(-c3ccccc3)cc(=O)n2[nH]1 ?
Rab9 promoter act: inconclusive; FLuc modulator: 6.7µM*; ELG1 repair inh: inconclusive; NPC1 promoter act: inconclusive; ELG1 genotoxic: 11%

Results for Cc1cccc(-c2nc(SCC(=O)Nc3ccc4c(c3)OCCO4)c(-c3ccccc3)[nH]2)c1 ?
FLuc modulator: 8.5µM*; SMN2 splice up: -41%

Results for COc1ccc(OCCc2nnc(N)s2)cc1 ?
Rab9 promoter act: -1%; FLuc modulator: 2%; ELG1 repair inh: inconclusive; SMN2 splice up: 2%; NPC1 promoter act: 4%; ELG1 genotoxic: 1%

Results for CSc1ccc(/C=N/NC(=O)c2sccc2C)cc1 ?
Rab9 promoter act: 0.63µM*; FLuc modulator: 0.43µM*; ELG1 repair inh: inconclusive; SMN2 splice up: 2.5µM*; NPC1 promoter act: 0.56µM*; ELG1 genotoxic: 1.8µM*

What do the screens show for `O=C(CSc1n[nH]c(-c2ccccc2Cl)n1)N1CCN(c2ccccc2)CC1`?
FLuc modulator: -2%

What do the screens show for `COCCN(C(=O)Cc1cccs1)c1nnc(-c2cccnc2)s1`?
Rab9 promoter act: 16%; FLuc modulator: -1%; ELG1 repair inh: 15%; SMN2 splice up: -19%; NPC1 promoter act: -4%; ELG1 genotoxic: 1%

How did O=C(Nc1c(Cl)cccc1Cl)c1cc(-c2cccc(O)c2)on1 do in these assays?
FLuc modulator: 24µM*; SMN2 splice up: inconclusive

What do the screens show for `CCCCCOC(=O)c1ccc(OC(=O)c2sc3ncn(Cc4cccc(F)c4)c(=O)c3c2C)cc1`?
FLuc modulator: -1%

Results for COc1ccccc1CCC(=O)OCc1csc(CC(=O)Nc2ccccc2C)n1 ?
Rab9 promoter act: -1%; FLuc modulator: -6%; ELG1 repair inh: -1%; NPC1 promoter act: 3%; ELG1 genotoxic: -4%

How did O=C(Nc1nccs1)c1sc2ccccc2c1Cl do in these assays?
Rab9 promoter act: 1.1µM*; FLuc modulator: 0.67µM*; ELG1 repair inh: inconclusive; SMN2 splice up: 2.5µM*; NPC1 promoter act: 4µM*; ELG1 genotoxic: inconclusive

How did COc1cc(OC)c(NS(=O)(=O)c2c(C(=O)N3CCC(C)CC3)c(C)n(C)c2C)cc1Cl do in these assays?
FLuc modulator: -6%

How did O=C(C1CCC(CNS(=O)(=O)c2cccc3nsnc23)CC1)N1CC=C(c2ccccc2)CC1 (configuration not stated) do in these assays?
Rab9 promoter act: -8%; FLuc modulator: -1%; ELG1 repair inh: 21µM*; SMN2 splice up: -34%; NPC1 promoter act: 4%; ELG1 genotoxic: -10%

What do the screens show for `C=CCNC(=O)c1c(N)n(-c2cccc(S(N)(=O)=O)c2)c2nc3ccccc3nc12`?
Rab9 promoter act: -5%; FLuc modulator: 1%; ELG1 repair inh: 9.2µM*; SMN2 splice up: -18%; NPC1 promoter act: 0%; ELG1 genotoxic: -22%

What do the screens show for `O=C(Cc1noc2ccccc12)Nc1ccccn1`?
Rab9 promoter act: inconclusive; FLuc modulator: inconclusive; ELG1 repair inh: inconclusive; SMN2 splice up: 10µM*; NPC1 promoter act: inconclusive; ELG1 genotoxic: 17%

Results for C=CCn1c(SCC(=O)N2CCc3ccccc3C2)nc2sc(CC)cc2c1=O ?
Rab9 promoter act: -3%; FLuc modulator: 2%; ELG1 repair inh: 23µM*; SMN2 splice up: -41%; NPC1 promoter act: -1%; ELG1 genotoxic: -4%

How did Cc1cc(O)c(NC(=O)c2ccco2)cc1C do in these assays?
Rab9 promoter act: 27%; FLuc modulator: 30µM*; ELG1 repair inh: inconclusive; SMN2 splice up: 11µM*; NPC1 promoter act: 26%; ELG1 genotoxic: inconclusive

Results for O=C(/C=C\NCC(=O)c1ccccc1)c1ccc(F)cc1 ?
Rab9 promoter act: 26%; FLuc modulator: 13µM*; ELG1 repair inh: 22%; SMN2 splice up: -14%; NPC1 promoter act: 20%; ELG1 genotoxic: 10%

How did Cc1[nH][nH]c(=O)c1N=Nc1ccccc1Cl do in these assays?
Rab9 promoter act: 16%; FLuc modulator: 15µM*; ELG1 repair inh: 17%; NPC1 promoter act: 9%; ELG1 genotoxic: 12%

What do the screens show for `O=C(NCc1ccccn1)c1nn(-c2ccccc2Cl)nc1CO`?
FLuc modulator: -3%; SMN2 splice up: -7%

What do the screens show for `CCN(C[C@H]1N[C@@](Cc2ccccc2)(C(=O)OC)[C@H]2C(=O)N(Cc3ccccc3)C(=O)[C@@H]12)C(=O)c1ccccc1`?
ELG1 repair inh: 14%; ELG1 genotoxic: 0%

Results for COc1ccc(N2CCN(C(=O)c3ccc4nc(N5CCCCC5)sc4c3)CC2)cc1 ?
Rab9 promoter act: 16%; FLuc modulator: inconclusive; ELG1 repair inh: inconclusive; SMN2 splice up: -6%; NPC1 promoter act: 15%; ELG1 genotoxic: 23µM*

What do the screens show for `COC(=O)c1c(C)sc(-c2c(-c3ccc(F)cc3)[nH]c3[nH]c(=O)[nH]c(=O)c23)c1O`?
FLuc modulator: -18%

How did CC1CCC/C(=C\Nc2ccc(C(=O)O)c(O)c2)C1=O (configuration not stated) do in these assays?
Rab9 promoter act: 3.5µM*; FLuc modulator: 11µM*; ELG1 repair inh: inconclusive; NPC1 promoter act: 3.5µM*; ELG1 genotoxic: inconclusive

How did N=c1c2c(n(Cc3ccc(Br)cc3)c3c1CCC3)CCCC2 do in these assays?
Rab9 promoter act: -39%; FLuc modulator: 1%; ELG1 repair inh: -5%; SMN2 splice up: -69%; NPC1 promoter act: -23%; ELG1 genotoxic: -5%

What do the screens show for `O=C(N/N=C/c1cccs1)c1n[nH]c2c1CCC2`?
Rab9 promoter act: inconclusive; FLuc modulator: 3.4µM*; ELG1 repair inh: inconclusive; SMN2 splice up: 5µM*; NPC1 promoter act: inconclusive; ELG1 genotoxic: inconclusive

Results for Cc1sc(C(=O)Nc2ccc3ccccc3c2)cc1CC(=O)O ?
Rab9 promoter act: inconclusive; FLuc modulator: 9.5µM*; ELG1 repair inh: inconclusive; SMN2 splice up: inconclusive; NPC1 promoter act: inconclusive; ELG1 genotoxic: 15%

What do the screens show for `CCN1CCN(C(=O)c2sc3ncnc(N4CCc5ccccc5C4)c3c2C)CC1`?
Rab9 promoter act: -1%; FLuc modulator: -15%; ELG1 repair inh: inconclusive; SMN2 splice up: -25%; NPC1 promoter act: -4%; ELG1 genotoxic: -6%

Screening data (PubChem)
